Bioassay records as filed in PubChem.
Compounds with a hit are over-represented: about 9.3% of the library has one in this group of screens.
Rab9 promoter act: activates the Rab9 promoter. Huh7 Rab9 promoter-luciferase reporter, luminescence, 24 h. Potency, µM (series often up to 9.22 µM), inactives show at the highest dose activation, negative = inhibition, most hits filed as activators. 320,000 compounds, 2.8% hits; note: % of control where 0% means no effect; nearly all actives have a fitted effect of over 60% in size
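Stable Rab9-luc Huh7, 1500 cells/well, 2 h settle; cmpd in DMSO, 24 h, 37 °C/5% CO2; luciferase reagent 10 min RT; luminescence.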
ELG1 repair inh: inhibitors of ELG1-dependent DNA repair in HEK293T cells. HEK293T ELG1-luciferase reporter, luminescence, 16 h; DNA damage induced by 5-fluorouridine. Potency, µM (doses to about 46.1 µM), for the others: at the top dose activity change, negative = inhibition, actives largely listed as inhibitors. 330,000 compounds, 2.3% hits. AID 504467; note: % is set by controls: 0 for no effect and ±100 for the full control effect; nearly all actives have a fitted effect of over 55% in size
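Step one: seed 2,000 cells per well. Step two: pin-transfer compound or DMSO alongside 5-fluorouridine. Step three: incubate 16 hr, 37 °C, 5% CO2. Step four: add ONE-Glo, wait 30 min, read luminescence.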
ELG1 genotox: inducers of genotoxicity in HEK293T ELG1-luciferase cells | 330,000 compounds, 1.3% hits | Potency, µM (doses to about 46 µM), without a hit: at the highest dose activity change, positive = activation, hits mostly activators | HEK293T ELG1-luciferase reporter, luminescence, 16 h | AID 504466; note: % of control where 0% means no effect; nearly all actives have a fitted effect of over 60% in size
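Quantitative HTS format in 1536-well plates. HEK293T ELG1-luciferase reporter cells receive test compound and are incubated 16 hr at 37 °C, 5% CO2; ONE-Glo added, 30 min room temperature, then luminescence read.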
NPC1 promoter act: activates the NPC1 promoter. Huh7 NPC1 promoter luciferase reporter, 24 h. AID 485313. 320,000 compounds, 2.4% hits. Potency, µM (series often up to 9.22 µM), without a hit: top-dose activation, actives largely listed as activators; note: % of control where 0% means no effect; nearly all actives have a fitted effect of over 60% in size
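Compounds in DMSO were transferred onto Huh7 NPC1-luciferase reporter cells pre-incubated 2 h; after 24 h at 37 °C, Amplite reagent was dispensed and luminescence recorded 10 min later.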
SMN2 splice enh: increases expression of the SMN2 splice variant | Potency, µM (series often up to 46.1 µM), for inactives: at the highest dose activity change, positive = activation, usual class: activators | HEK293 SMN2-luciferase splicing reporter, luminescence, 30-36 h | AID 1458 | 210,000 compounds, 2.8% hits; note: % of control where 0% means no effect; nearly all actives have a fitted effect of over 55% in size
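HEK293 cells carry an SMN2 minigene-luciferase reporter in which exon 7 inclusion puts luciferase in frame. Cells were seeded at 2000 cells/well, attached for 10-12 hours, then exposed to compounds for 30-36 hours at 37C before ONE-Glo luminescence.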
FLuc modulator: counter-screen for miR-21 project: firefly luciferase inhibitors or activators; Potency, µM (doses to about 57.5 µM), without a hit: at the top dose activity change, negative = inhibition, hits mostly inhibitors; 360,000 compounds, 6.9% hits; purified FLuc, Km substrates, luminescence inhibition; P08659; AID 588342;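 note: plate controls were vehicle for no effect and reference inhibitor for full effect; nearly all actives have a fitted effect of over 55% in size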
Target sequence (P08659 whole entry, looked up): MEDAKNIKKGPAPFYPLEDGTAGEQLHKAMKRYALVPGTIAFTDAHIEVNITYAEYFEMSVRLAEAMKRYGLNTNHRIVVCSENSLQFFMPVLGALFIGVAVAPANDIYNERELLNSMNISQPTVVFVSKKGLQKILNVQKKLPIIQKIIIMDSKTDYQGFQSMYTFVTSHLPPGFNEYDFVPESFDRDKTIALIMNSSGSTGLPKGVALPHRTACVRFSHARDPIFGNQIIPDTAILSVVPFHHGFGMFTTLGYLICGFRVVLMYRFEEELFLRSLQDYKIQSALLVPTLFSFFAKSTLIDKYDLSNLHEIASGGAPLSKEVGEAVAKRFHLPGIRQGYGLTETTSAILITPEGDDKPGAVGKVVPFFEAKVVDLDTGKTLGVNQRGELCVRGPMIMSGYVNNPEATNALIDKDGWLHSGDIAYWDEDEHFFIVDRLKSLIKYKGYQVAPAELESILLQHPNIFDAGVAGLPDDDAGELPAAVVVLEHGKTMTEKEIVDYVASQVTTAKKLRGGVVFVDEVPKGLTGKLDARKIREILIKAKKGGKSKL
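Purified P. pyralis luciferase (10nM final) with 10uM D-luciferin and 10uM ATP (Km levels) in 50mM Tris acetate pH 7.5, 10mM Mg acetate, 0.01% Tween-20, 0.05% BSA; qHTS 6-point titration, ~60 µM downward; luminescence read.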
* marks the source's active call; other numbers are inactive results; ? = inconclusive; nt = not tested or not shown; [ ] = remark or other dose. Calls come from the whole dose curve; as a rule, active = well fitted curve in the direction sought with a large enough effect; inconclusive = small, poorly fitted or top-dose-only effect, or another doubt; inactive = no such curve, though single readings can be large; an effect the other way counts as inactive or inconclusive. Potency is the fitted concentration of half-maximal effect.

SMILES	Rab9 promoter act	ELG1 repair inh	ELG1 genotox	NPC1 promoter act	SMN2 splice enh	FLuc modulator
C=C(C(=O)Nc1ccccc1)c1ccc(C)cc1	5.6%	1.3%	0.0%	0.1%	nt	?
Cc1ccc2nc(NC(=O)c3ccc4ncsc4c3)sc2c1	1.26µM*	?	2.91µM*	1.58µM*	7.08µM*	0.953µM*
C[C@@H](N)C(=O)NC[C@H]1O[C@@H](n2cnc3c(N)ncnc32)[C@H](O)[C@@H]1O	nt	9.3%	6.8%	nt	nt	nt
COc1cc(OC)cc(C(=O)c2c(C)c(C#N)c3ccccn23)c1	-6.2%	-15.4%	5.2%	-21.5%	nt	-1.3%
Cc1ccccc1N1CC(c2nnc(NC(=O)c3ccco3)s2)CC1=O (stereo unspecified)	nt	nt	nt	nt	nt	-17.9%
CCCC1(c2ccccc2)NC(=O)N(CC(=O)Nc2cc(S(=O)(=O)N3CCOCC3)ccc2Cl)C1=O (stereo unspecified)	0.4%	-8.0%	-9.1%	-5.5%	9.4%	-0.9%
O=C(NNC(=O)c1ccccc1C(F)(F)F)c1csc(N2CCOCC2)n1	-0.2%	2.3%	15.1%	0.6%	nt	-0.4%
Cc1ccccc1-c1nc(Cc2ccc(Cl)cc2)no1	2.2%	?	23.1µM*	13.6%	24.2%	?
FCCCOc1ccc(-c2nccc(-c3ccc(Br)cc3)n2)cc1	-4.3%	2.1%	-0.4%	-0.7%	-12.4%	-2.2%
CC(=O)c1c(C)[nH]c(C(=O)Nc2cccc3ccccc23)c1C	10.4%	-4.3%	-6.3%	0.6%	nt	-9.7%
O=[N+]([O-])c1cccc(N=Cc2sc3ccccc3c2O)c1	?	?	?	26.0%	9.1%	?
O=C(COc1ccc2c(c1)CCC2)N1CCc2ccccc21	1.12µM*	?	11.6µM*	2.82µM*	?	5.36µM*
COc1ccccc1CC(=O)Nc1cc2oc3ccccc3c2cc1OC	2.7%	-1.3%	1.7%	2.5%	-29.2%	-18.5%
Cc1ccc(C(=O)O/N=C(\N)c2ccccn2)c(Cl)c1	0.708µM*	?	?	?	nt	0.019µM*
COc1cccc(/C=N/c2nc3ccccc3n2C)c1O	-0.8%	?	10.3%	-3.1%	nt	?
CC(Sc1nnnn1C)C(=O)Nc1ccc(Oc2ccccc2)cc1 (stereo unspecified)	-0.7%	-13.4%	-2.3%	1.4%	-21.4%	-14.7%
O=[N+]([O-])c1ccc(N2CCN(S(=O)(=O)c3ccccc3)CC2)cc1NCCN1CCOCC1	-5.3%	25.9µM*	-21.5%	1.1%	-6.4%	-1.8%
COc1ccc(C(=O)NNC(=S)NC(=O)c2cccs2)cc1	-0.3%	-23.2%	7.6%	5.2%	nt	-18.3%
CCOC(=O)c1ccccc1NC(=O)c1c(-c2ccccc2)noc1C	nt	nt	nt	nt	nt	-17.6%
CS(=O)(=O)N1CCc2cc(-c3csc(NC(=O)Cc4cccs4)n3)ccc21	-17.6%	5.8µM*	-22.1%	-20.3%	nt	?
O=C(/C=C/Nc1ccc([N+](=O)[O-])cc1Br)c1cccc2ccccc12	1.12µM*	?	?	3.16µM*	5.62µM*	2.39µM*
Cc1cccn2cc(-c3cccc(NC(=O)c4cccs4)c3)nc12	24.5%	?	4.6%	12.5%	18.4%	4.78µM*
C=CCOc1ccc(CNc2nccs2)cc1	25.0%	?	13.7%	1.6%	?	13.5µM*
c1ccc(CSc2nnc(-c3c[nH]c4ccccc34)o2)cc1	?	?	?	?	?	8.49µM*
CCC(C)c1ccc2oc(-c3ccc(NC(=O)c4ncn[nH]4)cc3)nc2c1 (stereo unspecified)	6.2%	?	?	15.4%	25.6%	2.69µM*
SMILES	Rab9 promoter act	ELG1 repair inh	ELG1 genotox	NPC1 promoter act	SMN2 splice enh	FLuc modulator
CCCCCc1nnc(NC(=O)C2COc3ccccc3O2)s1 (stereo unspecified)	28.6%	?	?	21.3%	-2.3%	?
CCC(Cc1ccccc1)NC(=O)c1ccc2nc(N3CCC(C)CC3)sc2c1 (stereo unspecified)	nt	nt	nt	nt	-11.0%	12µM*
CC(=O)NC(Cc1cccc(F)c1)C(=O)NC1CCN(C(=O)Nc2ccccc2)CC1 (stereo unspecified)	-0.3%	-1.8%	1.8%	-1.4%	nt	-1.8%
COc1cc(NS(=O)(=O)c2ccc(-c3ccc(=O)[nH]n3)o2)cc(OC)c1OC	2.5%	?	1.3%	-2.3%	nt	4.5%
COc1cccc(C2NC(=O)CCC2[N+](=O)[O-])c1 (stereo unspecified)	-11.9%	7.2%	0.3%	2.1%	nt	0.0%
O=C(N/N=C/C(Br)=C/c1ccccc1)C(O)c1ccccc1 (stereo unspecified)	28.0%	?	3.6%	21.8%	nt	15.1µM*
COc1cccc(CNc2cc(C)nc3nc(-c4ccc(C)cc4)nn23)c1	nt	nt	nt	nt	nt	1.69µM*
O=[N+]([O-])c1ccc(C(O)C23CN4CN(CN(C4)C2)C3)cc1 (stereo unspecified)	-3.8%	10.6%	3.2%	-1.4%	2.2%	-4.1%
COc1ccc(CNC(=O)C2=C(C)C(=O)OC23CCN(C(C)=O)CC3)cc1	nt	nt	nt	nt	nt	-2.8%
COc1ccccc1CNC(=O)/C=C/c1ccc(S(=O)(=O)N2CCOCC2)cc1	1.5%	?	-4.8%	-3.2%	1.3%	-1.2%
O=C(N/N=C/c1cccc(O)c1)N/N=C/c1cccc(O)c1	10.0%	23.6%	7.2%	13.7%	nt	5.36µM*
CCCOc1ccccc1/C=C1\SC(N2CCCCC2)=NC1=O	22.6%	0.0%	-10.5%	?	nt	12µM*
O=C(CSc1ccccc1)Nc1ccc(N2CCOCC2)c(F)c1	3.16µM*	?	?	3.55µM*	nt	?
Cc1cc(-c2nnc(-c3cccc(Cl)c3)o2)no1	2.51µM*	?	?	3.55µM*	nt	5.36µM*
O=C(N/N=C/c1ccoc1)c1ccc(Cl)cc1	3.8%	7.2%	5.9%	0.7%	nt	?
CCOc1cc(C=C(C(=O)OC)C(=O)OC)ccc1OCc1ccc([N+](=O)[O-])cc1	3.0%	20.6µM*	-11.0%	-3.0%	-63.2%	-0.9%
Cc1nc(C)c(C(=O)N/N=C/c2cn(C)c3ccccc23)s1	8.0%	?	1.1%	-2.5%	-3.6%	16.9µM*
CCc1noc(C)c1C(=O)Nc1cccc(S(=O)(=O)N(C)c2ccccc2)c1	2.2%	?	-17.4%	1.6%	nt	-4.6%
CC(=O)NCCNC(=O)c1ccc(CSc2ccc(Cl)cc2)cc1	2.82µM*	?	?	2.82µM*	12.6µM*	?
O=C(CN1Cc2ccccc2C1=O)Nc1ccc2c(c1)OCCO2	?	?	4.7%[9.26 µM]	29.9%	nt	23.9µM*
COCCn1c(C)cc(C(=O)CSc2nc3ccccc3c(=O)n2Cc2ccco2)c1C	1.26µM*	?	?	3.16µM*	7.08µM*	1.69µM*
Cc1ccn2c(CN3CCOCC3)c(-c3ccccc3)nc2c1	?	?	20.4%	18.6%	20µM*	?
CSc1ccccc1NC(=O)c1cc2ncc(Br)cn2n1	?	?	?	3.9%	3.16µM*	8.49µM*
CCOc1ccc(-c2cnc(NCc3ccc(C(F)(F)F)cc3)n2C)cc1	nt	nt	nt	nt	-22.5%	4.2%
O=C(c1cn(Cc2ccccc2)nc1-c1cccnc1)N1CCN(Cc2c(F)cccc2Cl)CC1	-0.3%	9.2µM*	-6.6%	-0.6%	nt	-1.3%
O=C(CNC(=S)N(Cc1ccccc1)Cc1cccnc1)NC1CCCCC1	12.6%	-11.0%	-4.8%	-0.2%	-4.0%[1.84 µM]	10.1%
